Assay outcomes deposited in PubChem by National Center for Advancing Translational Sciences (NCATS).
Shown is part of a subset that was picked to be rich in hits.
L3MBTL1 inh = inhibitors of human L3MBTL1 | AlphaScreen L3MBTL1–H3K9me1 peptide binding | Potency, µM (series often up to 57.1 µM), for inactives: top-dose activity, negative = inhibition, most hits filed as inhibitors | hit rate 0.66% among 230,000 | AID 485360; further: nearly all actives have a fitted effect of over 60% in size
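AlphaScreen proximity signal between nickel-chelate acceptor and streptavidin donor beads (final 10 ug/mL) reports binding of 50 nM L3MBTL1 to 75 nM biotin-H3 K9me1 peptide; complex incubated with compounds 30 min at room temperature; cefsulodin titration as control.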
RECQ1 helicase = inhibitors of human RECQ1 DNA helicase; hit rate 0.54% among 240,000; Potency, µM (doses to about 57.3 µM), for inactives: top-dose activity, negative = inhibition, most hits filed as inhibitors; AID 2549; RECQ1 DNA unwinding, red fluorescence kinetic read;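 further: plate controls were vehicle for no effect and no enzyme for full effect; nearly all actives have a fitted effect of over 30% in size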
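50 nM RECQ1T1 preincubated 15 min with compound in Tris pH 8.0 buffer with MgCl2, DTT, Tween-20 and 2.5 ug/ml poly(dI-dC); started with 200 nM TAMRA/BHQ-2 forked duplex and 2 mM ATP. Unwinding read as fluorescence (525/598 nm), two reads 2 h apart.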
APEX1 inh = blocks human APE1 abasic DNA cleavage; recombinant APE1, TAMRA/BHQ-2 abasic DNA cleavage fluorescence; Potency, µM (top dose mostly 65.8 µM), for inactives: at the top dose activity change, negative = inhibition, hits mostly inhibitors; hit rate 0.35% among 350,000;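 further: plate controls were vehicle for no effect and reference inhibitor for full effect; nearly all actives have a fitted effect of over 55% in size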
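Substrate: short duplex with […] THF abasic site, 5'-TAMRA and 3'-BHQ-2, 50 nM final. APE1 at 0.75 nM, preincubated 15 min RT with compound. Fluorescence increase from first to third read measured activity.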
BLM inh = Bloom syndrome helicase (human) inhibition; P54132; recombinant BLM DNA unwinding, fluorescence dequenching; Potency, µM (highest dose often 56.1 µM), without a hit: at the top dose activity change, negative = inhibition, hits mostly inhibitors; hit rate 0.2% among 350,000; AID 2528;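 further: plate controls were vehicle for no effect and no enzyme for full effect; nearly all actives have a fitted effect of over 35% in size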
GCN5L2 inh = inhibitors of human GCN5L2 histone acetyltransferase | AID 504327 | Potency, µM (titrated, usually from 58.9 µM), without a hit: top-dose activity change, negative = inhibition, usual class: inhibitors | hit rate 0.21% among 390,000 | GCN5L2 HAT assay, ThioGlo1 CoA-SH fluorescence | Q92830
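GCN5L2 (20 nM) in 50mM HEPES pH 7.5, 0.1mM EDTA, 0.01% Tween-20 preincubated 15 min with compounds at room temperature. Reaction started with H3(1-25) 75uM, acetyl-CoA 70uM, ThioGlo1 50uM; CoA-thiol fluorescence (Ex340/Em540) read at 0 and 20 min.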
KDM4E inh = JMJD2E (human) inhibition. hit rate 1.6% among 230,000. JMJD2E catalytic domain, FDH-coupled NADH fluorescence (FDH is formaldehyde dehydrogenase). B2RXH2. Potency, µM (top dose mostly 57.1 µM), inactives show at the top dose activity change, negative = inhibition, usual class: inhibitors. AID 2147; active means well fitted inhibition curve with a large enough effect, not every such curve was filed as active; inconclusive means small, poorly fitted or top-dose-only effect, or another doubt; inactive means no such curve, though single readings can be large or run the other way;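 further: 0% = wells with enzyme and -100% = buffer wells without enzyme; nearly all actives have a fitted effect of over 50% in size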
Target sequence (B2RXH2 1-337 limits assumed): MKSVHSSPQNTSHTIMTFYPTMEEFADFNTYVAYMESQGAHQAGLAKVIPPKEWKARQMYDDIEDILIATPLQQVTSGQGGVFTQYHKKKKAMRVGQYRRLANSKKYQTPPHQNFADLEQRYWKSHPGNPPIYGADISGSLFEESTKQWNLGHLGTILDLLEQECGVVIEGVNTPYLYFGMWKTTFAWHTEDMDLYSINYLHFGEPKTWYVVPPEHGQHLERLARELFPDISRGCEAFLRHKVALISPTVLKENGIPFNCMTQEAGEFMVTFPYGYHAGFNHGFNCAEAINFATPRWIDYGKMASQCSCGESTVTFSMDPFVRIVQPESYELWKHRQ
Numbers without * were called inactive; i = inactive; ? = inconclusive; · = no result given; ! = not active in a repeat; [ ] = dose if it differs, or a comment. Unless noted, the call rests on the fitted dose curve; in most records, active means well fitted curve in the direction sought with a large enough effect; inconclusive means small, poorly fitted or top-dose-only effect, or another doubt; inactive means no such curve, though single readings can be large; an effect the other way counts as inactive or inconclusive. Unless noted, on the % scale 0 is the no-effect control and ±100 the full control effect; potency means the concentration at half of the fitted maximal effect.

SMILES | L3MBTL1 inh | RECQ1 helicase | APEX1 inh | BLM inh | GCN5L2 inh | KDM4E inh
Fc1c(F)c(F)c(/C=N/NC(=S)Nc2cccnc2)c(F)c1F | -15.3% | i | -1.0% | -16.2% | 2.5% | 0.7%
Cc1cccc(NC(=O)c2cnn3c2NC(=C2CC2)C=C3C(F)F)n1 | · | · | 10.5% | · | · | ·
COc1cccc(/C=N/NC(=O)CSc2nnc(C)n2-c2ccccc2)c1O | 14.3% | -7.9% | -2.7% | 1.2% | -19.4% | 28.2µM*
CCOc1ccc(C(=O)NCCCCNC(=O)c2ccc(OCC)cc2)cc1 | -8.5% | · | 8.9% | -11.4% | 35.5µM* | ·
O=[N+]([O-])c1ccc(N/N=C/c2ccc(O)c(O)c2O)c(S(=O)(=O)N2CCOCC2)c1 | -25.2% | ? | ? | -25.4% | -12.1% | 7.94µM*
CN1CCN(c2ccc(-c3cc(O)c4ncccc4c3)cc2)CC1 | ? | · | -2.8% | · | -4.1% | ·
Cc1c(NC(=S)N/N=C/c2cc([N+](=O)[O-])ccc2O)c(=O)n(-c2ccccc2)n1C | 31.6µM* | i | 0.2% | -21.3% | -27.3% | 8.91µM*
Cc1noc(C)c1-c1ccc2ncnc(NCc3ccc4c(c3)OCO4)c2c1 | · | -4.7% | -8.3% | 0.9% | · | ·
COC(=O)c1c(-c2cccs2)csc1NC(=O)c1cc(OC)c(OC)c(OC)c1 | · | · | · | -0.7% | 25.1µM* | ·
Cc1ccc2c(c1)N(CC(=O)NCCCc1ccccc1)C(=O)c1cccnc1O2 | -0.2% | · | 1.5% | -1.2% | 39.8µM* | ·
CCOc1ccc(C=NNc2ccc(S(=O)(=O)Nc3ccccc3C(=O)O)cc2[N+](=O)[O-])cc1 | 15.8µM* | · | -41.5% | · | ? | ·
CN(C)c1ccc(N=Nc2ccccc2C(=O)OCC(=O)N2CCCC2)cc1 | -16.8% | -6.0% | 0.8% | -4.8% | 15.0% | 1.3%
COc1c(O)c(O)cc2c1oc1c3cc(C)ccc3oc(=O)c21 | · | 8.91µM* | ? | ? | · | 20µM*
CN(C)c1nc(NC2CCC(NC(=O)c3ccc(F)c(F)c3)CC2)nc2ccccc12 (centres undefined) | · | 14.5% | 9.6% | -8.3% | 0.0% | ·
CN(c1ccc(OCC(=O)OCC(=O)Nc2ccccc2)cc1)S(=O)(=O)c1cccs1 | 22.1% | -9.2% | 2.4% | -1.6% | 10µM* | -1.3%
CCS(=O)(=O)c1nc(S(=O)(=O)c2ccc(C)cc2)c(N2CCN(C)CC2)s1 | · | · | -1.9% | 2.3% | -1.2% | ·
C[n+]1nc(Nc2cccc3ccccc23)sc1-c1ccc(C(=O)O)cc1 | · | -3.8% | 1.0% | -0.8% | 2.7% | 8.91µM*
CN1CCN(C(=O)c2ccc3c(c2)N(Cc2c(F)cccc2Cl)C(=O)c2ccccc2S3)CC1 | · | · | · | -4.4% | 3.7% | ·
Cc1cc2nc3c(=O)n(CCc4ccccc4)c(=O)[nH]c3nc2cc1N | · | -12.9% | -11.1% | -11.2% | ? | 31.6µM*
CC(C)OCCCN1C=C2C(=O)C(C)(OC(=O)CCc3ccccc3)C(=O)C=C2C=C1c1ccc(C#N)cc1 (centres undefined) | · | i[11.5 µM] | -5.9%[12.4 µM] | 0.3%[12.4 µM] | 11.5% | 22.4µM*!
O=S(=O)(O)c1cccc(N=Nc2c(O)ccc3ccccc23)c1 | · | -14.0% | ? | -8.1% | 2.2% | -8.8%
CN(C)S(=O)(=O)c1cccc(NC(=S)Nc2cccc3cnccc23)c1 | -17.2% | i | -4.9% | 12.6µM* | -8.3% | 28.2µM*
C=C(C)C(=O)Nc1cccc(C2=NOC3(C2)C[C@@H](C(N)=O)N(C(=O)c2cc([N+](=O)[O-])cc([N+](=O)[O-])c2)C3)c1 (some centres undefined) | · | -21.3% | 7.2% | -1.8% | 0.2% | 2.0%
NC(=O)c1cc[n+](CC(=O)c2ccc(NC(=O)c3ccccc3)cc2)cc1 | -1.0% | i | 3.5% | 4.0% | 3.2% | 12.6µM*
O=C(CCCC(=O)Nc1cccc(Br)c1)N/N=C/c1cc([N+](=O)[O-])ccc1O | · | · | 5.1% | -18.4% | -8.3% | ·
